# Experimental data reported in PubChem BioAssay AID720649 (The Scripps Research Institute Molecular Screening Center, 2013).
# This is one part of the list. The source made the active and inactive calls. How the calls were made is not given here.
# Experiment: TO-PRO-1 dye complex inhibitors on d(CAG) DNA, dose response, counter-screen, biochemical, fluorescence, late stage (AID 720649)
# Conditions: d(CAG) DNA duplex TO-PRO-1 dye displacement
structure (smiles),measurement,value
Cc1noc(NS(=O)(=O)c2ccc(NC(=O)c3oc4ccc(F)cc4c3C)cc2)c1C,IC50,4.19 µM (active)
